Out of some 53,000 sequences screened, about 3,700 (7%) were called active.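 How the source made its calls: active means gene knockdowns whose robust z-score for IL-1 alpha signal is at least 2 or at most -2, so actives lie on both sides; inactive means the rest.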 This excerpt belongs to a sample that is enriched for actives.
Test: Components of the Cytosolic LPS Sensing Pathway: Gene Identification via Genome-wide siRNA Screen;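 further: robust z of the log signal after scaling to non-targeting control siRNA wells of the plate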
Settings: RAW264.7 macrophages, IL-1a HTRF, actives lie on both sides, screened at 100 nM (by protocol), cells primed 5 h with Pam3CSK4 first
Method in brief: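 Read-out: IL-1a HTRF on supernatant, divided by plate negative-control median ×100, log-transformed and converted to robust z-score. Cells were RAW264.7 given 100 nM siRNA, Pam3CSK4-primed 5 hours, then LipidA-transfected 24 hour.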

z-score, active:
GAGUUCCAGUUUAUCCCUUTT against Klra1 -2.06, GGAUCCUAAUGAGGACAUUTT against Jchain 2.75, GCCUCUAUAUCUUUCACUGTT against Olfr1209 -2.16, GGCCAGACAUGUUGAAGAATT against Ssna1 -2.42, GGUGCAUUUUGUCUAUGAUTT against Lamp5 -2.04, GGAUCCAUGCUGUCAGUGGTT against Sftpa1 2.17, GGAGGUUUUCCACCACUUGTT against Efcc1 -2.04, GCCGUCUCUGUGUCACAAATT against Sirt1 -2.19, GGAAACAGCACAACAAACGTT against Adam26a 2.93, CGGACUUGAGAGCAGAACCTT against Oit1 2.02, GGUCUUUGCUACCAACCUGTT against Fignl1 -2.15, GCAUCCCAGAUAUUGAGCATT against Arrdc1 2.52, GGGAAUUGCCUCAGCUAAGTT against Men1 2.95, CGUUCUAUGGAAACUGGAGTT against Acot1 2.42, GCUGUGAAUUCCAAAUGCGTT against Myh4 3.33, GGUCACCUUAUAAUUGCCCTT against Btd -2.83, GGAAACUUUUGGAAGACUATT against Jmjd6 2.02, CCAGACAUGAUACUCCGGCTT against Tssk3 2.57, GCAUUGUCGUGUCUUCUCUTT against Tti1 -2.13, CCUACCACAACAUGUAUCCTT against S100a11 2.25, GCCUAGCUGAAAACGUGUCTT against Cog4 5.04, GCUACUCAGUCUUUACUAUTT against Telo2 -2.14, GGAGCAAGACAUAUAGAAATT against Spsb2 2.26

z-score, inactive:
GGAAAGAGCUUUUUAUUGUTT against Zfp235 0.145, GGUCUUGCUAUUUGUGAUATT against Olfr1294 0.617, GGUGCAUUUAUGUAUUUCCTT against Olfr916 -1.76, GCCUGGAGAAGUGAACUCUTT against Tll1 -1.65, GGGUGCAAACAAAAUGAUGTT against Pgm1 -1.42, GCUCGAUAUCACAGAGAUUTT against Ces5a -0.177, GGAGAUCAACAGGAUUUUGTT against Gna15 -1.35, GGAGAUCCAGUUUUUUAACTT against Ndst1 0.566, GCCUAUCUUGUCACCACUGTT against Tagln2 -0.276, GGACUGUUUGGAUUGCAUATT against Dock7 0.891, GGCUAAAACAGGAAAUCUGTT against Mip -0.398, GCCAGAGGAUAACCUAUCGTT against Dsg4 -0.254, GGUGGCCAUCAAGAAGAUATT against Mapk7 -0.749, GGAUAUGUCGGAAAAAGCCTT against Cfh 0.271, GGAUAUACAUGGUCUGUUUTT against Naip5 0.318, GCCAUGCACUAACUUGAAUTT against Adamts4 -0.0391, GGACCAUUCUUGCGUUCGUTT against Cacng7 1.66, GCUUUGAGAGGUGUUGAUATT against Gm6116 -0.864, CCUUUUCCAUGCCUACUCCTT against Bag3 0.339, GGUAGCACUUACGUGAAAUTT against Mbd2 -0.655, GGCUGUCCUUUUCCUCUUATT against Yipf6 1.49, CCAGAGAGAUACCUGAUCUTT against Tas2r113 -0.993, GGAACAGAGCCUUUCUCAGTT against Rnf183 -0.153, GCGACAUCACAAGAAUCGATT against Fancd2 -0.979, GGAAUGAAAGUUCCACUAUTT against Emcn -0.633, GGUGUGGAGUAUGUAUGCUTT against Aplp1 -1.11, GCCACUAAAUCCUGUUUCCTT against Ydjc -0.0858, GGAUGCUAUAAAGAAUGCCTT against Prpf39 -1.19, GGUUGGCUUGGAAAUGGGATT against Nanos2 1.7, GGUUUAUAUCCGUACACCUTT against Sp2 1.97, GGAGAAGUAGAUGUAUAUGTT against Prkar1b -1.4, GCUGUUUUAGUAGAGGUAATT against Tsfm -0.708, GGAGAGUAACAAUUAUGAATT against Pcdha9 0.983, GGAUGUAAAGAGGAAUCUCTT against Abca16 -0.748, CCAUUCCAGUUAUGUCAAUTT against Pus3 -1.06, GGAUCUUGAUAGACUGAUGTT against Rhox5 0.362, GGCCUGCUAUAUGCAUUCCTT against Krtap12-1 0.974, GGAGGGACUUACCACAAGGTT against Timeless 0.282, GCAAACGACUGUGACAAAATT against Ly6m -0.0028, GCAAAUUCUCGGUGUCAAATT against Ezh2 -1.04, CGGGUUUCAUUAUUAUUCCTT against Foxa1 -0.352, GAAAAAUCAUGAAGCCAUATT against Olfr203 -0.0109, GCUGCACCAUGAAUGAGUCTT against Il4 0.819, GGCAAUGUUUACAAGUUCCTT against Ralgps1 0.491, GGAACUCUGUGGGUGAGAATT against Dock8 -1.46, CGUCAUGCAUUUUUCUAAATT against Trim24 0.489, GACCACCAGAAAGUUUCACTT against Lfng 0.339, GGAGAUCCUCAUUUGUGUGTT against Ftmt -1.99, GGGCAAAUAGUCAAUGACCTT against Ces1e 0.661, GGCAUUCAAACCUCUCGUGTT against Dcn -0.921, GCAAGCAUGCUCAUAAAGATT against Cast -0.142, GGAUCUGCAUUUCACUAUUTT against Pi4ka 0.818, GGCUUGAAGUUCAUUUAUUTT against Nkiras2 -1.03, GGUCUUCUAAGAAAUUUUGTT against Fmnl2 0.407, UCAUUGAGAAAGGAGAAGATT against Cox17 -0.547, GAAGUGAUGCUGCUAGUAGTT against A030005L19Rik -2, CGGGACCUUGUUGAUAACUTT against Tmem130 0.811, CCUUCAGUGCUGUAGUGUATT against Rasl10b 0.37, GGCUGUGGUGAAGACUUUCTT against Cd81 -1.06, GCCAGUUCAUACAAGAGGGTT against Zfp946 0.623, GGGACAAGUGACUGAAUUGTT against Dio3 0.408, CCGACUGUUAAAGUGGUGUTT against Arih1 0.608, GGUUGAAUCCUAAGAAUGUTT against Edc3 0.39, GGAGAAACCAGCUAAAGGATT against Car9 -0.235, GCCAUGUGUAUGGUAGUCUTT against Olfr1247 -1.22, GGCAACAAUGGUUGUCUUGTT against Ctsr 0.515, CCCUACCCAGUUUCAGUUGTT against Phf12 0.206, GGUUGUAGGAAGAAGAGAATT against Olfr957 -0.798, CCGAAUCUCUCACGUGCCATT against Rtn4r -0.474, GGUCACGAUGUAGCACGCUTT against Mtg1 0.996, CGGUUUCUUACCAGCAAUUTT against Mgmt -0.237, GGUCUGGAGACUUUCAGUCTT against Hexa 0.521, GGUUCUGGUUGAUAGAGAUTT against 4931428L18Rik 0.373, CGAGCUUUCUUCGUACACCTT against Dvl2 -1.74, GGGAGAUCUCUCACAGAUCTT against Gja10 1.41, GGAAGUAGAUUUGAAGUUGTT against Btbd35f1 0.256, GGCUUGAUUGCAUCUUUAUTT against Ebpl -0.765, GGAUGUUCUCAAACUACAATT against Kdm1b 0.702, CGUACUUCAGCGAUUUAAATT against Exoc2 0.555, GCCACUGUGUGGAAUAAAUTT against Cblif 0.727, GGACUUUUGUGUAUAGUUATT against Smad1 1.59, GGGUCUCUAAGUGCUCCGUTT against Sfxn2 0.433, CCUGCUAUGUAAUAUAGAUTT against Eef2k 0.0542, GGUGACAACACUUGUCAACTT against Ctnna2 -0.551, GGAUGCAGAUGCUGUGGACTT against S100a1 -0.918

Reference: PubChem BioAssay AID1508600 (Functional Genomics Laboratory (NCATS/FGL), 2020)
